Measured values: PubChem BioAssay AID376 (PDSP, 2006)
Among all 2,000 compounds or so, about 250 (12%) were called active. No stated cut-off is given here; in the data, active means hERG blockade below about -20% or above about 20%; inactive means in between. For the sample, actives were picked, then their nearest neighbours and some compounds at random.

Each compound was assayed against Voltage-gated inwardly rectifying potassium channel KCNH2 (Homo sapiens) (UniProt Q12809) (assay: KCNH2 potassium channel function modulators, cell-based (AID 376;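 further: 0% = buffer alone and 100% = reference blocker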)). Settings: hERG-expressing cells, channel activity single-concentration screen; concentration not given here.
Sequence of Voltage-gated inwardly rectifying potassium channel KCNH2 (Homo sapiens) (Q12809 whole entry, looked up): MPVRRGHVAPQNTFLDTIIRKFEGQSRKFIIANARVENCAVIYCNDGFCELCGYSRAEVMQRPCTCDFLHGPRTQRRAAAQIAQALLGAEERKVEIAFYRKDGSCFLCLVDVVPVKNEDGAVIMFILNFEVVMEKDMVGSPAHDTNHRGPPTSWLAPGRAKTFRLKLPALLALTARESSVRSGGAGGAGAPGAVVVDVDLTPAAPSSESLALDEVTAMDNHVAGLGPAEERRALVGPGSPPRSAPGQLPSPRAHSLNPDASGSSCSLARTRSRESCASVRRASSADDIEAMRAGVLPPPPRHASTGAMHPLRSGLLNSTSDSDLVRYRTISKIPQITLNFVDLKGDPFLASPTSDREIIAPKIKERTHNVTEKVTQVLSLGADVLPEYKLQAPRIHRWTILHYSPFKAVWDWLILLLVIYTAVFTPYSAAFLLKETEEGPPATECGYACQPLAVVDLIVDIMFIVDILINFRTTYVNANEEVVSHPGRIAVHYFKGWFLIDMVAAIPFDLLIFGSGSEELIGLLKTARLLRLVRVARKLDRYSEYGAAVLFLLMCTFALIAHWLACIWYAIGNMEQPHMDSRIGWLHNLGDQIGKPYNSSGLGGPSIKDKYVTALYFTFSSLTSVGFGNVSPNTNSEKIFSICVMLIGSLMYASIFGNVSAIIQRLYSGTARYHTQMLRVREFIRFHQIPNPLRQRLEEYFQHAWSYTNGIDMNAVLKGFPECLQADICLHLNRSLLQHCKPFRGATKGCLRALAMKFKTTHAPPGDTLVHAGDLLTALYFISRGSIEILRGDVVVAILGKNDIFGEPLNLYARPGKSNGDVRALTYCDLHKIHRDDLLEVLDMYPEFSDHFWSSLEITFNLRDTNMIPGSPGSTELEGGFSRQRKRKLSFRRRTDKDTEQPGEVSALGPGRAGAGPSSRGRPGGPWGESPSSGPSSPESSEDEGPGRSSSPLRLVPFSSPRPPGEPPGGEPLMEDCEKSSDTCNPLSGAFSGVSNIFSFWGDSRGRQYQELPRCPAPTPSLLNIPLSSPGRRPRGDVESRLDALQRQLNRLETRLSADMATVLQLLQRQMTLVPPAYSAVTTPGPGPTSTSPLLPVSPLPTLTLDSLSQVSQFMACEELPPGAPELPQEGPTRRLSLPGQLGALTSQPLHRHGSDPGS

Row | SMILES | hERG blockade
1 | COc1cc(NCCC2CCCCN2)c2ncccc2c1 (configuration not stated) | 7.01% (inactive)
2 | Cc1ccc(S(=O)(=O)Nc2ccccc2C=O)cc1 | 5.12% (inactive)
3 | CN(C)S(=O)(=O)Nc1ccccn1 | 4.55% (inactive)
4 | O=C(O)CCC(=O)Nc1ccc2ccccc2c1 | 10% (inactive)
5 | Cc1cc(N2CCOCC2)nc2ccc(Cc3ccc4nc(N5CCOCC5)cc(C)c4c3)cc12 | 42.1% (active)
6 | COc1ccc(-c2csc3c2-n2cccc2C3=O)cc1 | 22.6% (active)
7 | NCc1ccc(C(=O)O)cc1 | -10.8% (inactive)
8 | CCOC(=O)C(O)Cc1cnc2ccccc2n1 (configuration not stated) | 19.4% (inactive)
9 | NNC(=O)c1ccc(OCc2nc3ccccc3[nH]2)cc1 | 0.772% (inactive)
10 | Cc1cccc2c1Oc1ccccc1C2NC(=O)c1ccc([N+](=O)[O-])cc1 (configuration not stated) | 32.2% (active)
11 | NC(=O)CC=CCC(N)=O | 1.92% (inactive)
12 | c1ccc(CCNCc2ccco2)nc1 | -7.49% (inactive)
13 | NS(=O)(=O)c1ccc(N=C2C(=O)Nc3ccccc32)cc1 | -20.3% (active)
14 | C[N+](C)(C)c1cc2c(nn1)Nc1ccccc1S2 | 43.5% (active)
15 | NS(=O)(=O)c1cc(C(=O)O)c(O)c2ccccc12 | 2.98% (inactive)
16 | O=C(NCCO)c1ccc(Cl)cc1 | 5.8% (inactive)
17 | CN(C)CCCNc1cc(O)c2c(c1O)C(=O)c1ccccc1C2=O | 42.1% (active)
18 | NC(N)=NC(N)=Nc1c(F)c(F)c(F)c(F)c1F | -23.3% (active)
19 | COC1C=COC2(C)Oc3c(C)c(O)c4c(O)c(cc(O)c4c3C2=O)NC(=O)C(C)=CC=CC(C)C(O)C(C)C(O)C(C)C(OC(C)=O)C1C (configuration not stated) | 8.1% (inactive)
20 | CC(=O)Nc1ccc(S(=O)(=O)N=S(C)C)cc1 | 14.2% (inactive)
21 | NC(N)=NNC(=O)C(=O)O | -3.63% (inactive)
22 | O=C(O)c1ccc(SSc2ccc(C(=O)O)cn2)nc1 | -6.71% (inactive)
23 | CCN(CC(=O)O)CC(=O)O | 4.67% (inactive)
24 | O=C(O)c1ccc(Nc2ccnc3cc(Cl)ccc23)cc1O | -3.15% (inactive)

Row | SMILES | hERG blockade
25 | CN1CCN(CC(=O)N2c3ccccc3Sc3cc4ccccc4cc32)CC1 | 52.7% (active)
26 | Cc1ccc(S(=O)(=O)NC(CN)C(=O)O)cc1 (configuration not stated) | 4.41% (inactive)
27 | CN(Cc1cc(C(C)(C)C)cc(Br)c1O)Cc1cc(C(C)(C)C)cc(Br)c1O | 5.11% (inactive)
28 | O=C(O)c1ccccc1CN1CCCC(C(=O)O)C1 (configuration not stated) | -4.8% (inactive)
29 | CC(=NNC1=NCCN1)c1cn(C2=NCCN2)nc1C | 48.8% (active)
30 | CCN(CC)CCN1c2ccccc2Sc2ccc3ccccc3c21 | 28.5% (active)
31 | CCn1c2ccccc2c2nnc(NCCCO)nc21 | -5.84% (inactive)
32 | c1ccc(-c2cc(-c3cc(-c4ccccn4)[nH]n3)n[nH]2)nc1 | 6.68% (inactive)
33 | CN(CCO)Cc1ncccc1O | -0.376% (inactive)
34 | O=C(O)CCCN1CCCCC1 | -19.4% (inactive)
35 | O=C(O)C1CC2(C1)CC(C(=O)O)C2 (configuration not stated) | -11.8% (inactive)
36 | CSc1ccc2c(c1)N(CCCN(C)C)c1ccccc1S2 | 90.6% (active)
37 | NNC(=O)CCc1ccc2ccc3ccccc3c2c1 | -44.7% (active)
38 | CC(C)=CCc1c2c(c3occ(-c4ccc(O)c(O)c4)c(=O)c3c1O)C=CC(C)(C)O2 | 6.29% (inactive)
39 | O=C(O)CN(CCN(CC(=O)O)CC(=O)O)CC(=O)O.[Mn+2] | -6.49% (inactive)
40 | O=C(O)c1ccc(C(=O)c2ccccc2)c(C(=O)O)c1 | 1.04% (inactive)
41 | CC(C)CC(N)C(=O)O (configuration not stated) | 6.02% (inactive)
42 | O=S(=O)(O)c1ccc(N=Nc2ccc3c(S(=O)(=O)O)cccc3c2O)c2ccccc12 | 14.9% (inactive)
43 | Clc1cccc(Cl)c1C(Nc1nncs1)Nc1nncs1 | -3.96% (inactive)
44 | CC(=O)Nc1ccc(Cc2ccc3[nH]c(=O)cc(C)c3c2)cc1 | 0.318% (inactive)
45 | CN(C)Cc1nsc(N(C)C)n1 | 2.33% (inactive)
46 | Clc1ccc(Cl)c(Nc2ccnc(SCc3ccccc3)n2)c1 | -4.72% (inactive)
47 | N#CC(=CNc1ccccn1)C(=O)C1CC1 | 0.609% (inactive)
48 | CC1CCCC=CC2CC(OC(=O)CN(C)C)CC2C(O)C=CC(=O)O1 (configuration not stated) | -21.9% (active)

Row | SMILES | hERG blockade
49 | Cc1nc2cccc([N+](=O)[O-])c2n1CCCN(C)C | 3.79% (inactive)
50 | O=C(O)C(Sc1ccc(Cl)cc1)Sc1ccc(Cl)cc1 | -7.17% (inactive)
51 | N#CC(=CNc1ccccn1)C(=O)c1ccco1 | -1.1% (inactive)
52 | Cc1ccc(C)c(C(=N)c2ccccc2Cc2ccccc2)c1 | -12.5% (inactive)
53 | Cc1ccc2ccccc2c1CSc1nc(N)nc2c1ncn2CC(C)C | 13.9% (inactive)
54 | O=C(O)c1ccccc1C1c2ccccc2Oc2ccccc21 | 12.2% (inactive)
55 | CCN1CCC(O)(C(C(=O)O)c2ccccc2)CC1 (configuration not stated) | 4.76% (inactive)
56 | CN(Cc1cc(Cl)cc(Cl)c1O)Cc1c(O)ccc2ccccc12 | 10.9% (inactive)
57 | N=C1C=CC(=C(c2ccc(N)cc2)c2ccc(N)cc2)C=C1 | 9.77% (inactive)
58 | Cc1ccc(N=Nc2c(O)ccc3cc(S(=O)(=O)O)ccc23)cc1 | 31% (active)
59 | CC(CN(C)C)C(=O)c1ccccc1C(=O)O (configuration not stated) | 0.354% (inactive)
60 | CC1(C)OC2COC(c3[nH]nc4c(=O)[nH]c(=O)[nH]c34)C2O1 (configuration not stated) | 16.5% (inactive)
61 | Nc1nc(SCc2ccccc2Cl)cc(C(=O)O)n1 | -7.45% (inactive)
62 | CN(C)CCC=C1c2ccccc2Sc2ccc(Cl)cc21 | 66.2% (active)
63 | NC(=O)NC(=O)C1CCCCC1C(=O)O (configuration not stated) | -24.9% (active)
64 | NN(CC(=O)O)CC(=O)O | 0.375% (inactive)
65 | CC1(C)N=C(N)N=C(N)N1c1cccc(OCc2cccc([N+](=O)[O-])c2)c1 | -1.1% (inactive)
66 | NS(=O)(=O)c1ccc(N=Nc2ncccc2O)cc1 | 17.7% (inactive)
67 | CCC1CC(=O)N(SCC(N)C(=O)O)C1=O (configuration not stated) | -6% (inactive)
68 | Oc1ccccc1CNCc1ccccc1O | 23.5% (active)
69 | Cn1c(=O)c2[nH]c(CS(=O)(=O)Cc3nc4c([nH]3)c(=O)n(C)c(=O)n4C)nc2n(C)c1=O | -2.72% (inactive)
70 | O=c1ccc(-c2ccccc2)n[nH]1 | 17.2% (inactive)
71 | Cc1cc(C(C)(C)C)cc(CNC2CCCCC2)c1O | -1.49% (inactive)
72 | CN(C)c1ccc(C(C#N)N2CCCN(C(C#N)c3ccc(N(C)C)cc3)C2c2ccc(N(C)C)cc2)cc1 (configuration not stated) | 6% (inactive)

Row | SMILES | hERG blockade
73 | CC(=O)Nc1ccccc1C=C1c2ccccc2-c2ccccc21 | -13.9% (inactive)
74 | CC12CCC(O)CC1=CCC1C2CCC2(C)C1CCC2N(CCO)CCO (configuration not stated) | -0.272% (inactive)
75 | CC(C)(C)c1c2c(c(C(C)(C)C)c3c1OCN(Cc1ccccc1)C3)OCN(Cc1ccccc1)C2 | 23.8% (active)
76 | Cc1cc(C(C)(C)C)c(OCCCN2CCOCC2)c(C(C)(C)C)c1 | 20.8% (active)
77 | COc1ccc2cc1Oc1ccc(cc1)CC1c3cc(c(OC)cc3CCN1C)Oc1c(OC)c(OC)cc3c1C(C2)N(C)CC3 (configuration not stated) | 70.1% (active)
78 | Nc1nc(N)[n+]([O-])c(N)c1NCO | -6.48% (inactive)
79 | O=C(O)CSc1nc2ccccc2[nH]1 | -15.3% (inactive)
80 | O=S(=O)(O)c1ccc2c(N=Nc3c(O)ccc4ccccc34)cccc2c1 | 49.9% (active)
81 | O=C(O)C(Cc1cn[nH]n1)=NO | 7.89% (inactive)
82 | CCC(CS(=O)(=O)O)[N+](=O)[O-] (configuration not stated) | 1.33% (inactive)
83 | O=C1c2ccccc2C(=O)c2c(Nc3ccc4c5c(cccc35)C(=O)c3ccccc3-4)cccc21 | -13.6% (inactive)
84 | Cc1cc(C)c2nc3c(c(C(O)C4CCCCN4)c2c1)CCC3=Cc1ccc(Cl)cc1 (configuration not stated) | 8.84% (inactive)
85 | CC1CC(C)(C)CC(OCCN2CCCCC2)(c2ccccc2)C1 (configuration not stated) | 21.3% (active)
86 | NC(Cc1ccccc1)(C(=O)O)C(=O)O | -3.15% (inactive)
87 | CC1(CCC(=O)OC2CCCCC2)OCCO1 | -7.92% (inactive)
88 | CN(C)CCCN1CCC2(CCC(C(C)(C)C)CC2)CC1 | 11.2% (inactive)
89 | CC(=N[O-])C(C)=N[O-].CC(=N[O-])C(C)=N[O-].[CH2-]CCN1CCOCC1.[Co].c1ccncc1 | 17.9% (inactive)
90 | CC(N)(Cc1c[nH]c2ccccc12)C(=O)O (configuration not stated) | -24.5% (active)
91 | CCOC(=O)C(C)(C)C(O)C(C)C (configuration not stated) | 16.9% (inactive)
92 | CC(CNC(N)=O)NC(N)=O (configuration not stated) | 2.5% (inactive)
93 | C=CCSc1nc2c(N)ncnc2n1C1OC(CO)C(O)C1O (configuration not stated) | -7.69% (inactive)
94 | N=Nc1c(OC(=O)Nc2cccc(Cl)c2)[nH]c2ccccc12 | 1.43% (inactive)
95 | O=S(=O)(O)c1cc(O)c2c(N=Cc3ccccc3O)cc(S(=O)(=O)O)cc2c1 | -9.52% (inactive)
96 | CC(=NCC(=O)O)c1ccccc1 | -2.03% (inactive)

Row | SMILES | hERG blockade
97 | CC1=NN(c2ccc(S(=O)(=O)O)cc2)C(=O)C1=Cc1ccc(Cl)cc1 | 41% (active)
98 | Cc1ccc(S(=O)(=O)NC(=O)OC23COCN2COC3)cc1 | -18.8% (inactive)
99 | Cc1nc2sc3c(c2c(=O)[nH]1)CCCC3 | -7.98% (inactive)
100 | O=C(O)CC(Cc1ccc2c(c1)OCO2)C(=O)O (configuration not stated) | 6.12% (inactive)
101 | COc1c2c(c3c(c1CCC(=O)O)OC(C)(C)C=C3)OC(C)(C)C=C2 | -28.9% (active)
102 | CCOP1(=O)OCC2OC(n3cnc4c(N)ncnc43)C(O)C2O1 (configuration not stated) | 5.38% (inactive)
103 | CC(N)C(N)=NO (configuration not stated) | -3.44% (inactive)
104 | CCN(CC)COC(=S)S | -4.52% (inactive)
105 | CC(C)Oc1cc(O)c2c(c1)OCC=C2CCC(=O)O | 16% (inactive)
106 | N=c1ncn(CC=Cc2ccccc2)c2nc[nH]c12 | 15.2% (inactive)
107 | C[N+](C)(C)c1nc(N)nc2c1ncn2C1OC(CO)C(O)C1O (configuration not stated) | 13.1% (inactive)
108 | O=C(O)C(Cc1c[nH]c2ccccc12)N1C(=O)c2ccccc2C1=O (configuration not stated) | -13.6% (inactive)
109 | O=C1Oc2ccccc2C(=O)C1=CN1C(=O)NC(=Cc2ccccc2O)C1=O | 10.5% (inactive)
110 | C[N+]1(C(CO)Cc2c[nH]c3ccccc23)Cc2ccccc2C1 (configuration not stated) | 1.67% (inactive)
111 | FC(F)(F)c1cccc(-c2nc3nc(Cl)c(Cl)nc3[nH]2)c1 | -24% (active)
112 | O=C(O)CC(Cc1ccccc1Cl)C(=O)O (configuration not stated) | 9.3% (inactive)
113 | C[N+]1(Cc2ccc(Cl)c(Cl)c2)CCCC1c1ccc[n+](Cc2ccc(Cl)c(Cl)c2)c1 (configuration not stated) | 16.1% (inactive)
114 | N=C(N)SC(c1ccccc1)c1ccccc1 | 22.5% (active)
115 | O=C(O)c1ccc(C(=O)Nc2cccc3ccccc23)c(C(=O)O)c1 | -3.99% (inactive)
116 | CCCCNc1nc(SC)nc2nc[nH]c12 | 6.48% (inactive)
117 | Cn1c(=S)c2[nH]c(SCCN3C(=O)c4ccccc4C3=O)nc2n(C)c1=O | 13.4% (inactive)
